Test [1] deals with Estrogen-related receptor gamma (Homo sapiens) (UniProt P62508). The test can be described thus: ATG_ERRg_TRANS: Attagene TRANS-FACTORIAL HepG2 Assay for human Estrogen-Related Receptor gamma (ERRg) (AID 2282977).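 Note: hits increase reporter signal over DMSO so potencies reflect activators.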 The conditions noted are these: HepG2 Attagene TRANS reporter, ERRg transactivation. Put shortly: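 Readout: fluorescent reporter-mRNA fragments resolved by capillary electrophoresis after RT-PCR and HpaI cut. Cells: transiently transfected HepG2 carrying GAL4-UAS reporters driven by exogenous NR-Gal4 chimeras, dosed 24 h. Activity fitted upward relative to DMSO baseline.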

Test [2] deals with Glucocorticoid receptor (Homo sapiens) (UniProt P04150). The test can be described thus: ATG_GR_TRANS: Attagene TRANS-FACTORIAL HepG2 Assay for human Glucocorticoid Receptor (GR) (AID 2282978).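 Note: activators score as hits since higher reporter transcript over DMSO is fitted.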 The conditions noted are these: HepG2 Attagene TRANS GR reporter, mRNA transcription. The method, boiled down: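 Exogenous NR-GAL4 fusion activity was assessed through induced GAL4-UAS reporter transcripts in transfected human HepG2 cells, quantified after 24 h by RT-PCR and fluorescent capillary electrophoresis with DMSO as baseline.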

Test [3] addresses Bile acid receptor (Homo sapiens) (UniProt Q96RI1). The test can be described thus: ATG_FXR_TRANS: Attagene TRANS-FACTORIAL HepG2 Assay for Farnesoid X Receptor (FXR) (AID 2282979).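 Note: hits raise reporter mRNA above DMSO so AC50 marks FXR activation.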 The conditions noted are these: HepG2 Attagene TRANS FXR-GAL4 reporter transcription. The method, boiled down:
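Transient transfection of HepG2 with multiplexed GAL4-UAS reporter units; exogenous FXR-GAL4 chimera. Dose 24 h → TriZol RNA → oligo(dT) RT → PCR, 6-FAM primer extension, HpaI cut → CE. Gain vs DMSO.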

Test [4] has as its target Oxysterols receptor LXR-alpha (Homo sapiens) (UniProt Q13133). The experiment in a line: ATG_LXRa_TRANS: Attagene TRANS-FACTORIAL HepG2 Assay for human Liver X Receptor alpha (LXRa) (AID 2282980). The conditions noted are these: HepG2 Attagene TRANS reporter, LXRa transactivation. The method, boiled down: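 Transfect HepG2 with GAL4-UAS multiplex reporter constructs (TRANS format, chimeric receptor-GAL4); treat 24 h; extract RNA, reverse-transcribe, PCR-amplify, FAM-label, HpaI-digest; resolve fragments by capillary electrophoresis. Upward response vs DMSO.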

In test [5] the target is Oxysterols receptor LXR-beta (Homo sapiens) (UniProt P55055). The test can be described thus: ATG_LXRb_TRANS: Attagene TRANS-FACTORIAL HepG2 Assay for human Liver X Receptor beta (LXRb) (AID 2282981). The conditions noted are these: HepG2 Attagene TRANS GAL4-LXRb reporter, mRNA. Put shortly:
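Readout: fluorescent reporter mRNA fragments resolved by capillary electrophoresis after RT-PCR. System: transiently transfected human HepG2, exogenous LXRb-Gal4 chimera driving GAL4-UAS reporter, 24 h dosing. Activity fitted upward against DMSO baseline.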

A short description of test [6]: ATG_M_06_TRANS: Attagene TRANS-FACTORIAL HepG2 Assay for M06 Transcription Factor (Internal Marker) (AID 2282983).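 For AC50: potency for rise in reporter mRNA above DMSO baseline.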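 For outcome: reporter transcript level by RT-PCR then capillary electrophoresis fluorescence.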 The conditions noted are these: HepG2 Attagene TRANS M06 internal marker reporter. Put shortly:
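Background control endpoint: reporter mRNA from transiently transfected HepG2 after 24 h dosing, detected by RT-PCR with capillary electrophoresis fluorescence. Analysed for gain versus DMSO.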

A short description of test [7]: ATG_M_32_TRANS: Attagene TRANS-FACTORIAL HepG2 Assay for M32 Transcription Factor (Internal Marker) (AID 2282984).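 Note: transcript level of a background control reporter unit measured by RT-PCR and capillary electrophoresis.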 The conditions noted are these: HepG2 Attagene TRANS M32 internal marker reporter. Put shortly:
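Read-out: fluorescent reporter cDNA fragments resolved by capillary electrophoresis after RT-PCR of total RNA. Transfected HepG2 cells were exposed to chemical for 24 h. Activity scored in the positive direction relative to DMSO.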

Test [8] has as its target Nuclear receptor subfamily 4 group A member 2 (Homo sapiens) (UniProt P43354). The test can be described thus: ATG_NURR1_TRANS: Attagene TRANS-FACTORIAL HepG2 Assay for human Nuclear Receptor Related Protein 1 (NURR1) (AID 2282985). The conditions noted are these: HepG2 Attagene TRANS reporter, mRNA readout. Put shortly:
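Read-out: reporter mRNA induction by RT-PCR plus capillary electrophoresis with fluorescence detection, after 24 h dosing of transfected HepG2 cells. Exogenous NR-Gal4 chimera activity drives GAL4-UAS reporter; activity fitted upward versus DMSO.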

The target in test [9] is Transcriptional activator Myb (Homo sapiens) (UniProt P10242). The experiment in a line: ATG_Myb_CIS: Attagene CIS-FACTORIAL HepG2 Assay for human Myeloblastosis (Myb) Proto-Oncogene Transcription Factor (AID 2282986; active = hit-call score of the fitted dose curve at least 0.9, where 1 is the maximum; inactive = score below 0.9). The conditions noted are these: HepG2 Attagene CIS-FACTORIAL Myb reporter transcription; actives raise or lower the signal. Put shortly:
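In this HepG2 transient-transfection format, cis-regulated reporter mRNA is quantified 24 h post-dosing by RT-PCR with capillary electrophoresis, fitted bidirectionally to DMSO baseline.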

Test [10] addresses Hepatocyte nuclear factor 4-alpha (Homo sapiens) (UniProt P41235). The experiment in a line: ATG_HNF4a_TRANS: Attagene TRANS-FACTORIAL HepG2 Assay for human Hepatocyte Nuclear Factor 4 alpha (HNF4a) (AID 2282982). The conditions noted are these: HepG2 HNF4a transactivation reporter, mRNA readout. Put shortly:
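Transient MRTU transfection of HepG2, 24 h dosing. Readout: reporter mRNA via RT-PCR + capillary electrophoresis, fluorescence; activity fit upward relative to DMSO control.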

“And” between values parts separate entries of the source, which are not always exact repeats. Equal entries are not always repeated. Results filed as inconclusive are left out. Where a structure was tested more than once in an assay, its records may differ in their call. The source made the active and inactive calls. Rule for the calls, unless noted: active = hit-call score of the fitted dose curve at least 0.9, where 1 is the maximum; inconclusive = response in the unintended direction; inactive = score below 0.9.

Usually AC50 stands for the midpoint of the concentration-response curve, whichever way the signal moves.

Chain of Bile acid receptor (Homo sapiens) (Q96RI1 whole entry, looked up, the tested form may be a part): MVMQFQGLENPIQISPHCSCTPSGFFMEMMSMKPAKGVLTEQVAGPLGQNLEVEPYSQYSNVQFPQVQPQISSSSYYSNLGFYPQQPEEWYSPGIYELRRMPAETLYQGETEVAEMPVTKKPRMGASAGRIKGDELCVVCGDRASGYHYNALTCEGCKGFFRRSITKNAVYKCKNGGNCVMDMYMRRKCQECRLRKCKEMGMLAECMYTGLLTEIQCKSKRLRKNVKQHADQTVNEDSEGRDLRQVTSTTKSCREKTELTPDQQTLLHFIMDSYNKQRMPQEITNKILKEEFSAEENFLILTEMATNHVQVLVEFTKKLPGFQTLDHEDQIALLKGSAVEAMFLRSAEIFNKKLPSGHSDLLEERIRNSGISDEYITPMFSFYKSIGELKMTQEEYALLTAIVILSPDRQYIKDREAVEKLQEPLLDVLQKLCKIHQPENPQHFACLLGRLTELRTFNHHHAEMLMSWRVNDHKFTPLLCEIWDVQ
Chain of Hepatocyte nuclear factor 4-alpha (Homo sapiens) (P41235 whole entry, looked up): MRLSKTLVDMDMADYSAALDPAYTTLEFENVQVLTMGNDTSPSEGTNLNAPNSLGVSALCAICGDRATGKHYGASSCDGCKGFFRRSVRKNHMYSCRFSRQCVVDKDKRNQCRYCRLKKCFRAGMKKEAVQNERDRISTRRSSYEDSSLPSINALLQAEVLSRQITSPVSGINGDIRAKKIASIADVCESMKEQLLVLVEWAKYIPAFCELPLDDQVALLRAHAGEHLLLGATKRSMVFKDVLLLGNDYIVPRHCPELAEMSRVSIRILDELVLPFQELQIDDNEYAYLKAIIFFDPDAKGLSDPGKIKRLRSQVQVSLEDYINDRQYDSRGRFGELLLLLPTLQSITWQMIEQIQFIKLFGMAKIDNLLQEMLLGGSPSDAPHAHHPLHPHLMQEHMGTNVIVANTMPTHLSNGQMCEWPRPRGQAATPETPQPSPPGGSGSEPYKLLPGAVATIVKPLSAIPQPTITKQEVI
Chain of Transcriptional activator Myb (Homo sapiens) (P10242 whole entry, looked up): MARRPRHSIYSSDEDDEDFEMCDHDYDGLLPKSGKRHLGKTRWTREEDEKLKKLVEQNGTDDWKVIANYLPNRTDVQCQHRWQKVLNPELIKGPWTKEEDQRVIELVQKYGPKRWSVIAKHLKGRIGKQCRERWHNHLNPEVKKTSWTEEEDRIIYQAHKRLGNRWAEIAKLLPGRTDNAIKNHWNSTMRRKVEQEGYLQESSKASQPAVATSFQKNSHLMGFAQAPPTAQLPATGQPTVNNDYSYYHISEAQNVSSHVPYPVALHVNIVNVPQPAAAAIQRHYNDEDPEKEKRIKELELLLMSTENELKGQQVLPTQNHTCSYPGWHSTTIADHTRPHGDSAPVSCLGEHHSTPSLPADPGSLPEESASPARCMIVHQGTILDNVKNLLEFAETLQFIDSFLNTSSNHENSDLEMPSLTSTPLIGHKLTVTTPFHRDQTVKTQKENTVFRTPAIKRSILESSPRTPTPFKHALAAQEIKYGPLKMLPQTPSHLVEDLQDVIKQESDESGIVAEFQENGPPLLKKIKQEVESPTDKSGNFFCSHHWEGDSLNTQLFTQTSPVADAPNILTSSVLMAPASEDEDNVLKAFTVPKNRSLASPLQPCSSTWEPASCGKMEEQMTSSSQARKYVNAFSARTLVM
Chain of Oxysterols receptor LXR-beta (Homo sapiens) (P55055 whole entry, looked up, the tested form may be a part): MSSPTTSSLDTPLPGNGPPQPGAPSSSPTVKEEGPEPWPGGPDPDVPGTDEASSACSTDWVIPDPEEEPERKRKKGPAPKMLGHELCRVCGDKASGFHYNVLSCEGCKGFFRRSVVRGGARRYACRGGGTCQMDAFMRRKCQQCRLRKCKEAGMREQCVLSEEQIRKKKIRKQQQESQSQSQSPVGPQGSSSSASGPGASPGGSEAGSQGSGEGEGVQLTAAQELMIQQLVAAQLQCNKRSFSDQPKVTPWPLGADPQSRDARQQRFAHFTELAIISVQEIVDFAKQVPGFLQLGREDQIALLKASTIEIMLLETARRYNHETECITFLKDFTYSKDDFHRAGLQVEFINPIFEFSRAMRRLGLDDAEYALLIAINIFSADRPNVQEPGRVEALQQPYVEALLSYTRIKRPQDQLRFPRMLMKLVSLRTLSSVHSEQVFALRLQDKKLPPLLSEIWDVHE
Chain of Estrogen-related receptor gamma (Homo sapiens) (P62508 whole entry, looked up, the tested form may be a part): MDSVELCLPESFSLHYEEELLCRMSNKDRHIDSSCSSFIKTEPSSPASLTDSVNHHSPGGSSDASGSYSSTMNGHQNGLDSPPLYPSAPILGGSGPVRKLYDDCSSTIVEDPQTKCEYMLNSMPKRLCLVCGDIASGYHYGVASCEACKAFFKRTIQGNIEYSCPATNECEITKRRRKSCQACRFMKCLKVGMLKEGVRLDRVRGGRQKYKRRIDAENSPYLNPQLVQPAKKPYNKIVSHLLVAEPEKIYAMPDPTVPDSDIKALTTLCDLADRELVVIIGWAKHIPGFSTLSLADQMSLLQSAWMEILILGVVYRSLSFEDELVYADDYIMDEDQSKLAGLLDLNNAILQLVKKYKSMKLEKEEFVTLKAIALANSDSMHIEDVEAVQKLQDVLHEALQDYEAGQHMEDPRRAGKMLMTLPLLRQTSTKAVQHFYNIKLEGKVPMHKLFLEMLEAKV
Chain of Glucocorticoid receptor (Homo sapiens) (P04150 whole entry, looked up, the tested form may be a part): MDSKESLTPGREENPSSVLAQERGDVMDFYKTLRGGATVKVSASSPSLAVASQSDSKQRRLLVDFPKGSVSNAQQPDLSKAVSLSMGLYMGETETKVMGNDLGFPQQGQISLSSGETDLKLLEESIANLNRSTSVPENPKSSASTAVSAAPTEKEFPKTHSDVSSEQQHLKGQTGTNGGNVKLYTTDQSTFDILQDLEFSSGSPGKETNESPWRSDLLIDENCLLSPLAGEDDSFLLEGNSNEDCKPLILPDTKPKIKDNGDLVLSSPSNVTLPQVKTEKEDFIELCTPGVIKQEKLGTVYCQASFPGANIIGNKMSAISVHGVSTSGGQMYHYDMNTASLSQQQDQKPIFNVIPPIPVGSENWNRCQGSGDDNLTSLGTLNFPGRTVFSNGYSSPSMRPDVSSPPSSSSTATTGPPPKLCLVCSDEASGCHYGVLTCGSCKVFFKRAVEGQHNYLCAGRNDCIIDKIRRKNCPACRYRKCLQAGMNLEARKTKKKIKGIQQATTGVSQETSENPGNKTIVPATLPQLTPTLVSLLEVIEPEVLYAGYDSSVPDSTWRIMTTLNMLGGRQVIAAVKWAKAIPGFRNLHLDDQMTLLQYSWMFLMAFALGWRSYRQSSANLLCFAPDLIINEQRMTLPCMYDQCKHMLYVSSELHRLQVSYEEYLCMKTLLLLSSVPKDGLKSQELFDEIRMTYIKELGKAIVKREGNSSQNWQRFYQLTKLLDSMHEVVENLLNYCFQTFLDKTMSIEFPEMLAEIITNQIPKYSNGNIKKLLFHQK
Chain of Oxysterols receptor LXR-alpha (Homo sapiens) (Q13133 whole entry, looked up, the tested form may be a part): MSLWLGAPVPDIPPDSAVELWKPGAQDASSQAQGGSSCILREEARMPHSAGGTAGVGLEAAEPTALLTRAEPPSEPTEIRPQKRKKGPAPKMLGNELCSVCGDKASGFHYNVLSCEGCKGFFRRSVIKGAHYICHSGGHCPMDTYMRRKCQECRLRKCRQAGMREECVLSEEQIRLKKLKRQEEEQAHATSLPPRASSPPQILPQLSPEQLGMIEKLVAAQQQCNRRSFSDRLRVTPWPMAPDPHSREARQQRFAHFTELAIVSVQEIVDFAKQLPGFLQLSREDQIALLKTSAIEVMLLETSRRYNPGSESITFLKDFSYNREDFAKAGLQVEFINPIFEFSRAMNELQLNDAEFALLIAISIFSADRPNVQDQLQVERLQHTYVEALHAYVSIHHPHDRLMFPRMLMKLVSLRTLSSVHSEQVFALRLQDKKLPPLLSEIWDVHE
Chain of Nuclear receptor subfamily 4 group A member 2 (Homo sapiens) (P43354 whole entry, looked up, the tested form may be a part): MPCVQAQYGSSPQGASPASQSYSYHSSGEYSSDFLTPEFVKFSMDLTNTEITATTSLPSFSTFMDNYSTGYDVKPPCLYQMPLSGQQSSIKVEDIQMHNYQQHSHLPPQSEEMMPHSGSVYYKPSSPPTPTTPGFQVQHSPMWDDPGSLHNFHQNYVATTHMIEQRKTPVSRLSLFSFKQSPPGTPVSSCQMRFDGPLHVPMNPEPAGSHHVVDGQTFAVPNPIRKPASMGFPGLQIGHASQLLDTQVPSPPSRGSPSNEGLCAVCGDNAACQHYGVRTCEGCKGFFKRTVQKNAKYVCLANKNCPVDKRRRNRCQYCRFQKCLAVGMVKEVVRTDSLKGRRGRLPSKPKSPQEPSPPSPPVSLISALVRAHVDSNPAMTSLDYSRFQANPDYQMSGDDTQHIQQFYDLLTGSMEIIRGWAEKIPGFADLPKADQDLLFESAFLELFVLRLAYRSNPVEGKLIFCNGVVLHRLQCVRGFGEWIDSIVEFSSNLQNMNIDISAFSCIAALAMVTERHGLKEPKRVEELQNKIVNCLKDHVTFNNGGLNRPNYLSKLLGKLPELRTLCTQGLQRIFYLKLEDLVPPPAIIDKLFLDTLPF

With `OCCCC(F)(F)C(F)(F)C(F)(F)C(F)(F)C(F)(F)C(F)(F)C(F)(F)F`, the compound was classed as inactive in test [1], in test [2], in test [3], in test [4], in [5] and in test [7]. In addition, in test [9], the call was inactive. Moreover, the AC50 in test [6] is 79.1 µM (active); in test [8], 16.6 µM (active) and 17.2 µM (active); in test [9] it was 81.7 µM (active).
Regarding `O=C(O)C(F)(F)C(F)(F)C(F)(F)F`, the compound was called inactive in [1], in test [2], in [3], in test [4], in test [5] and in test [10]. Besides, the call in [6], in test [7] and in [8] was inactive.
Consider `CC(Cc1ccc(O)c(O)c1)C(C)Cc1ccc(O)c(O)c1` (stereo not drawn), for which the compound was called inactive in test [1], in test [2], in [3], in [4], in [10] and in [6]. For the same compound, the compound was called inactive in test [7] and in test [9]. In addition, the AC50 in test [8] is 57.1 µM (active).
Regarding `FC(F)(F)C(F)(F)C(F)(F)CI`, the compound was classed as inactive in [1], in test [3], in test [4], in [5] and in test [10].
Regarding `CCN(Cc1cccc(S(=O)(=O)O)c1)c1ccc(C(=C2C=CC(=[N+](CC)Cc3cccc(S(=O)(=O)O)c3)C=C2)c2ccc(O)cc2S(=O)(=O)[O-])cc1`, the call in test [1], in test [3], in [4], in [5], in test [7] and in test [8] was inactive. Moreover, in test [9], the compound was called inactive.
For `CCCCCCOC(=O)c1ccccc1O`, the call in [1], in test [2], in test [3], in [4], in [10] and in test [6] was inactive. In test [8], the outcome was inactive.
On to `CCCCOc1ccc(N)cc1`, for which the result in test [1], in test [3], in test [4], in [5], in test [7] and in test [9] was inactive.
On to `C#C[C@]1(O)CC[C@H]2[C@@H]3CCc4cc(OC)ccc4[C@H]3CC[C@@]21C`, for which the compound was called inactive in test [1], in test [2], in test [3], in [4], in test [5] and in [10]. In addition, the compound was called inactive in test [6] and in test [7].
`C=C(C)C(=O)OCC(F)(F)C(F)(F)C(F)(F)F`: the call in [1], in test [2], in test [3], in test [4], in [5] and in test [6] was inactive. Also, the compound was called inactive in test [7], in [8] and in test [9].
`O=C(Cl)C(F)(F)C(F)(F)C(F)(F)C(F)(F)C(F)(F)C(F)(F)C(F)(F)C(F)(F)F`: the result in test [1], in [2], in test [3], in [10], in test [6] and in test [7] was inactive. The half-maximal activity concentration (AC50) in test [8] is 24.9 µM (active).
On to `CCO[Si](CCC(F)(F)C(F)(F)C(F)(F)C(F)(F)C(F)(F)C(F)(F)F)(OCC)OCC`, for which the compound was called inactive in test [1], in test [2], in test [3], in [4], in test [5] and in test [10]. The compound was called inactive in test [6], in test [7], in test [8] and in [9].
Take `FC(F)(F)C(F)(F)CNCC(F)(F)C(F)(F)F`: the compound was called inactive in [1], in test [3], in [4], in [5], in test [10] and in [6]. The compound was called inactive in test [7] and in [8].
As for `Cc1ccc(S(=O)(=O)OCC(F)(F)C(F)(F)C(F)(F)C(F)(F)C(F)(F)C(F)F)cc1`, the call in [2], in test [3], in [4], in [5], in [6] and in [7] was inactive. Besides, in test [8], the result was inactive.
Consider `Nc1cc(Cl)c(N)c(Cl)c1`, for which the call in test [2], in test [3], in [4], in test [5], in test [10] and in [8] was inactive. Further, in test [9], the result was inactive.
Consider `OCC(F)(F)C(F)(F)C(F)(F)C(F)F`, for which the outcome in test [2], in test [3], in test [4], in test [5], in test [10] and in test [6] was inactive. Moreover, the result in [7] and in [9] was inactive.
Turning to `CS(C)(=O)=O`, the compound was classed as inactive in test [2], in test [3], in test [4], in [6], in test [7] and in test [8]. For the same compound, the call in test [9] was inactive.
As for `O=S(=O)(O)C(F)(F)C(F)(F)C(F)(F)C(F)(F)C(F)(F)C(F)(F)C(F)(F)F`, the result in [2], in test [3], in [4], in test [6] and in test [7] was inactive.
Consider `CC(C)c1ccccc1N`, for which the compound was classed as inactive in test [1], in [10], in test [7] and in test [8].
For the compound `FC(F)(F)C(F)(F)C(F)(F)C(F)(F)C(F)(F)C(F)(F)C(F)(F)C(F)(F)F`, the call in test [2], in test [3], in test [4], in [5], in test [10] and in test [6] was inactive. Also, the result in [7], in test [8] and in test [9] was inactive.
Take `OCC(F)(F)C(F)(F)C(F)(F)C(F)(F)C(F)(F)C(F)F`: the compound was called inactive in test [1], in test [3], in test [4], in [10], in test [7] and in test [8]. Also, the outcome in test [9] was inactive.
With `O=C(O)C(F)(F)C(F)(F)C(F)(F)C(F)(F)C(F)(F)C(F)(F)C(F)(F)C(F)(F)Cl`, the outcome in [2], in [3], in test [4], in [5], in [10] and in [6] was inactive. Further, the compound was classed as inactive in [7] and in test [8]. The AC50 in [3] was 82.3 µM (active); in test [8], 31.2 µM (active).
Take `O=C(O)C=C(C(F)(F)F)C(F)(F)F`: the call in test [2], in [3], in test [4], in [5], in [10] and in test [6] was inactive. Besides, the result in [7], in test [8] and in [9] was inactive.

These data come from PubChem BioAssay (EPA / NIEHS).
